Bioassay records from PubChem.
Shown are actives, neighbours in structure and some others; about 2.9% of the full set was active somewhere.
DNA FID counter: compounds displacing fluorescent DNA intercalator, primary screen, artefact control for HCV NS3 helicase inhibitor project, biochemical, FID fluorescence; DNA fluorescent intercalator displacement; inhibition, % at 7.9 µM; 290,000 tested, 0.17% active; in the data active means inhibition above about 37%;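 further: 0% = vehicle and 100% = reference compound; higher means more ethidium bromide displaced from hairpin DNA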
MEKK2 WT-MEK5: modulators of MEK5 binding to wildtype MEKK2, primary screen, biochemical, multiplex bead flow cytometry, Alexa488-MEK5. 290,000 tested, 1.1% active. Alexa488-MEK5 binding to MEKK2 WT; actives lie on both sides. binding response (% of control), % at 10 µM. AID 1531, 2009. Mitogen-activated protein kinase kinase kinase 2 (Homo sapiens), Q9Y2U5; in the data active means binding response below about 67% or above about 130%
MEKK3 PB1 HTS: modulators of MEKK3-MEK5 PB1 binding, primary screen, biochemical, wildtype MEKK3, multiplex bead flow cytometry, Alexa488-MEK5 | binding response (% of control), % at 10 µM | Mitogen-activated protein kinase kinase kinase 3 (Homo sapiens), Q99759 | bead-based flow cytometry, Alexa488-MEK5 binding to MEKK3; actives lie on both sides; 0 = blocked by unlabeled MEK5, 100 = vehicle | 290,000 tested, 1.4% active;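 active means binding response more than 3 SD above or below the average of its plate-row segment, actives on both sides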;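 further: Alexa488 bead fluorescence after subtracting the streptavidin-only scavenger bead signal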
MEKK2mut PB1 HTS: MEK5 binding signal on mutant MEKK2 PB1, primary screen, biochemical, multiplex bead flow cytometry, Alexa488-MEK5 | Alexa488-MEK5 binding to MEKK2 mutant | 290,000 tested, 0.35% active | percent response, % at 10 µM; in the data active means percent response above about 24%, passing the limit was not always enough
dFosB activator: activators of delta FosB homodimer, primary screen, biochemical, fluorescence polarization, TAMRA-CDK5 oligo, single point | purified delta FosB; percent of positive-control signal above neutral wells | AID 493131, 2011 | activation, % at 25 µM | 340,000 tested, 0.99% active | Protein FosB (Mus musculus), P13346;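 active means mean activation above about 17%, with every replicate also reaching it, limit read from the data, passing the limit was not always enough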
Target sequence (P13346 whole entry, looked up): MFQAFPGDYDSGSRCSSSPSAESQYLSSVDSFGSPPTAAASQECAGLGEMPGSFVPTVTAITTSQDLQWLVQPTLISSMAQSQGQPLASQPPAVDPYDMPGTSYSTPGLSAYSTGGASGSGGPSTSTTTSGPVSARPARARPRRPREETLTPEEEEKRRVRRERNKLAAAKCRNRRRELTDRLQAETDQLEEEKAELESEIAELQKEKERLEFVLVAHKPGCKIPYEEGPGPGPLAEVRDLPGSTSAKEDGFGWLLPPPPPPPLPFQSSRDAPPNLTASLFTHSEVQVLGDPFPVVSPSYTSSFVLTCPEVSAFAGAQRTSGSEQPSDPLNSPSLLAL
MEKK2wt confirm: modulators of MEK5 binding to wildtype MEKK2, confirmation, biochemical, single concentration, multiplex bead flow cytometry. shares compounds with MEKK3 PB1 HTS. Alexa488-MEK5 binding to MEKK2 WT; actives lie on both sides. binding response (% of control), % at 10 µM. 5,900 tested, 2.4% active; in the data active means binding response below about 16% or above about 210%; inactive means in between
MEKK2mut-MEK5: mutant MEKK2 PB1-MEK5 binding signal retest – biochemical, single concentration, multiplex bead flow cytometry, confirmation | percent response, % at 10 µM | shares compounds with MEKK3 PB1 HTS | Alexa488-MEK5 binding to MEKK2 mutant | AID 1893, 2009 | 5,900 tested, 2% active; in the data active means percent response mostly above about 71%, no sharp cut-off; inactive means mostly below about 38%;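 further: higher means compound restores mutant binding toward wildtype level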
MEKK3 confirm: MEKK3 wild-type PB1 binding to MEK5, inhibitors, confirmation, biochemical, bead multiplex flow cytometry, single concentration, wildtype; shares compounds with MEKK3 PB1 HTS; Alexa488-MEK5 binding to MEKK3; hits give low values; binding response (% of control), % at 10 µM; 5,900 tested, 1.8% active; AID 1894, 2009;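 active means binding response below 72% of control, or above a set upper limit, though filed actives all read lower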;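 further: 100% = DMSO only wells and 0% = binding blocked by excess unlabeled MEK5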
Active calls of the source: *; nt = not tested or not shown; [ ] = remark or other dose.

SMILES	DNA FID counter	MEKK2 WT-MEK5	MEKK3 PB1 HTS	MEKK2mut PB1 HTS	dFosB activator	MEKK2wt confirm	MEKK2mut-MEK5	MEKK3 confirm
O=c1oc2ccccc2c(NCc2ccccc2F)c1[N+](=O)[O-]	-1	105	136*	-1	-8	115	9	107
CCN(CC)CCOC(=O)c1ccc(NC(=O)CCCN2C(=O)/C(=C\c3cccs3)SC2=S)cc1	21	154*	102	17	3	147	28	93
COc1ccc(CNC(=O)CCCCCNC(=O)N2CCn3c2nc2ccccc23)cc1	-52	105	103	1	-15	nt	nt	nt
COc1cc(C#N)c(NC(=O)CN2CCN(CCO)CC2)cc1OC	4	58	47*[inhibitor]	-14	-3	102	2	103
O=C(/C=C/c1ccccc1)Nc1ccc2c(c1)C(=O)NC2=O	-2	100	102	1	7	nt	nt	nt
CCOC(=O)C1CCN(S(=O)(=O)c2ccc(-n3cnnn3)c(C)c2)CC1	0	86	79*[inhibitor]	-11	-3	101	-3	102
Cc1ccc(C2CC(=O)N(c3ccc(F)cc3)C3=C2C(=O)CCC3)cc1 (configuration not stated)	-13	120	123*	7	-3	95	-6	98
CC1CCN(S(=O)(=O)N2CCC(C(=O)NCCC3=CCCCC3)CC2)CC1	-14	70	70*[inhibitor]	-23	4	101	2	107
c1ccc(COc2ccc(Nc3ncnc4nc[nH]c34)cc2)cc1	-2	106	103	1	-7	nt	nt	nt
CCN(CCNC(=O)C1CCCN(Cc2nc(-c3ccc(OC)cc3)oc2C)C1)c1ccccc1 (configuration not stated)	19	134	106	12	-8	nt	nt	nt
C/C=C/C=C/C(=O)N1CC2(CC(c3cccc(NC(=O)/C=C/C)c3)=NO2)C[C@@H]1C(N)=O (some centres not stated)	nt	100	96	3	4	nt	nt	nt
COC(=O)CCC(=O)OC1(C)C(=O)C=C2C=C(C3CC3)N(CCc3c[nH]c4ccccc34)C=C2C1=O (configuration not stated)	nt	0.0*[inhibitor]	0.0*[inhibitor]	-5	-4	95	0	95
O=C(Nc1ccc2nc(-c3cccs3)c(-c3cccs3)nc2c1)NC1CC1	-3	20*[inhibitor]	68*[inhibitor]	-18	-13	54	-20	95
COc1ccc(-c2noc(CCC(=O)N3CCN(c4cccc(Cl)c4)CC3)n2)cc1	nt	nt	nt	nt	1	nt	nt	nt
C=CC#CC[N+]1(CC#Cc2ccccc2)CCOCC1	4	99	51*[inhibitor]	11	-71	113	21	35*
CCOC(=O)/C(C#N)=C/c1cc2ccccc2nc1N1CCOCC1	1	100	66*[inhibitor]	0	-2	96	-9	98
Cc1ccc(CNC(=O)C2CC(=O)N(CCC(C)C)C2)cc1 (configuration not stated)	-20	8.0*[inhibitor]	5.0*[inhibitor]	-45	1	99	-8	99
CCNC(=O)COC(=O)c1cccc(Br)c1	-1	39*[inhibitor]	38*[inhibitor]	-13	2	102	-6	98
COc1cc(/C=C/C(=O)C2C(=O)C=C(C)OC2=O)cc(OC)c1O (configuration not stated)	-16	117	135*	3	-8	104	-4	100
CC(C)C(=O)Nc1nnc(SCC(=O)NCc2ccco2)s1	-6	106	139*	0	3	104	4	103
Cc1ccc(C(=O)Nc2cccnc2)cc1S(=O)(=O)N1CCOCC1	0	125	129*	10	-1	107	6	105
O=C(O)CSc1nnc(-c2ccccc2)o1	1	98	98	6	2	nt	nt	nt
Cc1ccc(C)c(CN2CCC(CNC(=O)Nc3ccc(Br)cc3F)CC2)c1	26	140*	109	22	-5	148	18	104
CCC1(CC)C(=O)C2=C3C1[C@H](C(=O)OC)C=C(C(=O)OC)C[C@H]3[C@H]1C(=O)NC(=O)[C@H]1[C@H]2C (some centres not stated)	nt	101	105	1	2	nt	nt	nt
CCN(CC)C(=O)CSc1nc2c(sc(=S)n2-c2ccc(C)cc2C)c(=O)[nH]1	-36	100	101	3	1	nt	nt	nt
SMILES	DNA FID counter	MEKK2 WT-MEK5	MEKK3 PB1 HTS	MEKK2mut PB1 HTS	dFosB activator	MEKK2wt confirm	MEKK2mut-MEK5	MEKK3 confirm
COc1ccccc1CCNC(=O)CC1C(=O)NCCN1CCCc1ccccc1 (configuration not stated)	-21	138*	109	26*	-7	113	6	101
CCc1ccc(/C(C)=N/NS(=O)(=O)c2ccc(OC)cc2)s1	-11	101	102	4	-10	nt	nt	nt
CCc1cc2cc3c(cc2nc1SCC(=O)Nc1nccs1)OCO3	0	94	92	-6	8	nt	nt	nt
Cc1ccc(SCc2nc3ccccc3[nH]2)cc1	-3	2.0*[inhibitor]	2.0*[inhibitor]	-37	-16	104	8	106
CCOC(=O)c1c(-c2ccc(OC)cc2)csc1/N=C/N(C)C	-7	105	136*	0	-10	99	-5	97
Cc1cc(C)cc(C(=O)NCC(=O)OCC(=O)N2CCN(S(=O)(=O)c3ccc4ccccc4c3)CC2)c1	-2	104	104	-2	6	nt	nt	nt
O=C(CN1C2=NCCN2c2ccccc21)c1ccc(Br)s1	11	105	142*	0	0	99	0	95
Cc1ccc(NC(=S)NNC(=O)CSc2nnc(-c3ccc(Cl)cc3)n2C2CCCCC2)cc1	-21	95	89	0	-9	nt	nt	nt
c1ccc(-c2nnc(CN3CCCc4ccccc43)o2)cc1	-3	9.0*	109	26*	-8	104	0	97
CCCCCC(=O)Nc1cccc(C2=NOC3(C2)C[C@H](C(N)=O)N(C(=O)CC#N)C3)c1 (some centres not stated)	nt	1.0*[inhibitor]	1.0*[inhibitor]	-14	nt	99	-12	100
COc1cc(-c2cc(C(=O)Nc3ccc(O)cc3)c3ccccc3n2)cc(OC)c1OC	-22	87	86	-13	3	nt	nt	nt
COc1ccc2nc(C)cc(N/N=C/c3ccc(F)cc3)c2c1	23	160*	69*[inhibitor]	59*	-20	211*	61	89
